We go through 25 compounds from PubChem BioAssay (NCATS).

Records with an inconclusive call do not appear. Unmarked numbers belong to inactive results. The source made the active and inactive calls. The call rests on the fitted dose curve; in most records, active means well fitted activation curve with a large enough effect; inconclusive means small, poorly fitted or top-dose-only effect; inactive means no such curve, though single readings can be large or run the other way.
Potency means the concentration at half of the fitted maximal effect.

A short description of this assay: qHTS for activators of Nrf2/ARE signaling pathway screened against the NCATS CANVASS Library (AID 1347391). Further: nearly all actives have a fitted effect of over 60% in size. On activation: 0% is about no effect. Particulars: ARE-bla HepG2, beta-lactamase reporter, 16 h; series mostly up to 46.1 µM; activation: at the top concentration. The text has this:
Natural products and their derivatives continue to be wellsprings of nascent therapeutic potential. However, many laboratories have limited resources for biological evaluation, leaving their previously isolated or synthesized compounds largely or completely untested. To address this issue, the Canvass library of natural products was assembled (https://tripod.nih.gov/canvass), in collaboration with academic and industry researchers, for quantitative high-throughput screening (qHTS) across a diverse set of cell-based and biochemical assays. The pure (>85% purity by liquid chromatography/mass spectrometry [LC/MS]) Canvass library of 346 natural products were submitted by 45 academic laboratories and companies around the world. We collected pure natural products to circumvent deconvolution and structure elucidation due to time and resource limitations. The library was formatted into 1536-well plates and evaluated in 50 qHTS (in an 11-pnt concentration series) bioassays with broad scope of disease-relevant mechanisms. The resulting data set from 50 different assays was then systematically analyzed to identify overall trends and specific natural products with interesting biological activities. Reported herein are the results of each individual qHTS and their corresponding assay protocol. This assay measures the activation of the Nrf2/ARE signaling pathway in cells using a beta-lactamase reporter gene. The ARE-bla HepG2 assay (Invitrogen) can detect the up-regulation of the antioxidant response element (ARE) signaling pathway and may be useful for the identification of chemicals that induce oxidative stress. National Center for Advancing Translational Sciences (NCATS), Rockville, MD National Institute of Health (NIH), Bethesda, Maryland
Nrf2/ARE-screen assay protocol: 1. In a white-solid bottom 1536-well plate, 5 uL of ARE-bla HepG2 cell suspension was dispensed using a Multidrop Combi (Thermo Fisher Scientific) at a final concentration of 2000 cells / well. 2. The assay plates were incubated for 5 hours at 37C, 5% CO2. 3. 23 nL of compounds (in DMSO; columns 5-48), vehicle control DMSO, and positive control were pin transferred into the assay plates using the Kalypsis pin tool (Wako USA) equipped with a 1536-well pin heads. This yields a final CANVASS compound concentration of 0.4 nM - 95 uM. 4. The assay plates were incubated for 16 hours at 37C, 5% CO2. 5. After compound treatment, 1 uL per well of CCF4 dye detection reagent was added using the BioRAPTR dispenser. 6. The assay plates were incubated for 2 hours at room temperature. 7. Fluorescence readout was obtained using the Envision plate reader (PerkinElmer) using a 405 nm excitation and 460 nm and 530 nm emission filters. 8. To evaluate cell viability, 4 uL of CellTiter-Glo was added to each wells using the BioRAPTR dispenser followed by a 30 min room temperature incubation. 9. Luminescence was measured using the ViewLux plate reader with clear emission filter and 2x binning, 1 sec exposure settings.
Background: qHTS replaces the single test concentration by a dilution series.
Consider `CCCC[C@@H]1CC[C@H]2CCCC(CCC)N12` (stereo not given in full), for which the “activation” value is 15.5%. Same read-out and setting: as for `C/C=C1/CN2CC[C@]34C(=Nc5ccccc53)[C@@H]2C[C@@H]1[C@H]4C(=O)OC`, the figure is 7.21% [at 91.4 µM]; as for `CC[N@@+]1([O-])C[C@]2(C)CC[C@@H](O)[C@@]34C5C[C@H]6CC[C@@]5(C(C[C@H]23)C41)[C@H](O)[C@@]6(O)CO` (stereo not given in full), 5.37%. Same read-out and setting: as for `CCCCC[C@@H]1OC(=O)[C@@H](C)N(C)C(=O)[C@H](CCCCC)OC(=O)C(C)N(C)C(=O)[C@H](CCCCC)OC(=O)[C@@H](C)N(C)C(=O)[C@H](CCCCC)OC(=O)C(C)N(C)C1=O` (stereo not given in full), the figure is -28.4%. Still for that read-out and setting: as for `CC(=O)N[C@H]1CCN2CCC[C@H]12`, the figure is -0.856% [at 103 µM]; as for `c1ccc2c3c([nH]c2c1)CNCC3`, 15.9%. For the compound `CCC[C@H]1CC[C@H]2[C@H](C)CCC[C@H]2N1`, the “activation” value is 6.98%. Still for that read-out and setting: the same measure for `CC1=CC2CC[C@@H]3[C@@H](C)C[C@H](C)[C@@H](C1)N23` (stereo not given in full): 5.24%; for `CO[C@@H](/C=C/CC/C=C/C(=O)O)[C@@H](O)[C@H](C)/C=C(\C)[C@@H](O)[C@H](C)C(=O)CCCC1CC(=O)NC(=O)C1`: 8.41%; for `CNCCc1ccc(O)cc1`: 2.53%. Turning to `CCN1C[C@]2(C)CC[C@H](O)[C@]34C1C(C[C@H]23)[C@@]12CC[C@H](CC14)[C@](O)(COC(=O)c1ccc(OC)c(OC)c1)[C@H]2O` (stereo not given in full), the “activation” value is 6.2%. The same measure, in the same setting: the same measure for `CNCCc1c[nH]c2ccccc12`: 11.2%. For `O=C(c1ccccc1O)c1[nH]c(Cl)c(Cl)c1-n1c(C(=O)c2ccccc2O)cc(Cl)c1Cl`, the “activation” value was -33.3%. On the same count and under the same terms, as for `CO[C@H](c1ccccc1)[C@H]1NC(=O)C(C)NC(=O)C(C[C@@H](C)CO)N(C)C(=O)[C@@H](C(O)c2cn(C(C)(C)C3CO3)c3ccccc23)NC(=O)C(C(C)C=C(C)C)NC(=O)C(CC(C)C)N(C)C(=O)C(C(C)C)NC1=O` (stereo not given in full), the figure is 16.5% [at 27.5 µM]. Take `C=C1[C@@H](C)[C@H]2[C@H](Cc3ccccc3)NC(=O)[C@]23OC(=O)/C=C/[C@H](O)CCC[C@@H](C)C/C=C/[C@H]3[C@@H]1O`: the “activation” value was -8.25%.

For `CCN1C[C@]2(C)CC[C@@H](O)[C@]34C1[C@H](C[C@H]23)C12CCC(CC14)[C@](O)(CO)[C@H]2O` (stereo not given in full), the “activation” value is 7.78%. Take `CC1=CC(=O)C2=C(C)C[C@H](O)[C@@H]3[C@H](OC(=O)[C@@H]3C)[C@@H]12`: the Potency is 13.2 µM (active). As to `NCCc1ccccc1`, the “activation” value is 12%. Same read-out and setting: the same measure for `COC(=O)C1=C2Nc3ccccc3[C@@]23CCN2CC(C(C)=O)C1C[C@H]23` (stereo not given in full): 19.3%; for `CCC(=O)CCCCC[C@@H]1NC(=O)[C@H]2CCCCN2C(=O)[C@H]([C@@H](C)CC)NC(=O)[C@H](Cc2cn(OC)c3ccccc23)NC1=O`: -43.4%. On the same count and under the same terms, the same measure for `CC[C@@H]1CN2CC[C@@]3(O)C(=Nc4cccc(OC)c43)[C@@H]2C[C@@H]1/C(=C\OC)C(=O)OC`: 28.6%; for `CN1C(=O)[C@]23CC4C(C)(C)[C@@]5(C[C@@]41CN2CC[C@@]3(C)O)C(=O)Nc1c5ccc2c1OC=CC(C)(C)O2` (stereo not given in full): 13.7%. In the case of `CO[C@@H](/C=C/CC/C=C/C(=O)O)[C@@H](O)[C@H](C)[C@@H](O)/C(C)=C/[C@H](C)C(=O)CCCC1CC(=O)NC(=O)C1`, the “activation” value was 16.7%. On the same count and under the same terms, the same measure for `CNCCc1ccccc1`: 2.21%. The same measure, in the same setting: as for `CN(C)Cc1c[nH]c2ccccc12`, the figure is 10.2%.
